Assay outcomes (PubChem)
An excerpt weighted towards active compounds, which were near 11% of everything screened.
HP1b binding inh = HP1-beta chromodomain-methylated histone interaction inhibition; P83916; AlphaScreen HP1-beta / biotin-H3K9me3 peptide binding; Potency, µM (highest dose often 114 µM), inactives show at the top dose activity change, negative = inhibition, usual class: inhibitors; hit rate 0.56% among 390,000; also: nearly all actives have a fitted effect of over 70% in size
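HP1-beta protein (50 nM final) preincubated 30 min at room temperature with biotinylated H3(1-18)K9me3 peptide (50 nM) in PBS pH 7.4, 0.01% Tween-20, then compound added for 30 min. AlphaScreen streptavidin donor/nickel chelate acceptor beads (10 ug/mL final), 30 min dark, luminescence read.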
JMJD2A Tudor inh = blocks the human JMJD2A Tudor domain; hit rate 4.4% among 390,000; AlphaScreen JMJD2A-Tudor / H3K4me3 peptide binding; Potency, µM (series often up to 114 µM), inactives show top-dose activity change, negative = inhibition, actives largely listed as inhibitors; O75164; AID 504339; also: % is scaled to controls: 0 for no effect and ±100 for the full control effect; nearly all actives have a fitted effect of over 50% in size
G9a inh = G9a (human) methyltransferase inhibition; G9a H3K9 monomethylation, AlphaScreen, 2 h; Potency, µM (highest dose often 102 µM), without a hit: at the highest dose activity, negative = inhibition, hits mostly inhibitors; hit rate 8.8% among 350,000; also: % is scaled to controls: 0 for no effect and ±100 for the full control effect; nearly all actives have a fitted effect of over 75% in size
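Step 1: enzyme (final 20 nM) with compound, 15 min RT. Step 2: substrate peptide 500 nM and SAM 20 uM, 2 h RT. Step 3: anti-H3K9me1 antibody and AlphaScreen beads, 10 min, then plate read.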
BAZ2B block = inhibitors of human BAZ2B bromodomain. AlphaScreen BAZ2B-H3K14Ac peptide displacement. hit rate 4.4% among 360,000. Potency, µM (highest dose often 114 µM), for the others: at the top dose activity change, negative = inhibition, actives largely listed as inhibitors. Q9UIF8. AID 504333; also: % is scaled to controls: 0 for no effect and ±100 for the full control effect; nearly all actives have a fitted effect of over 60% in size
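BAZ2B 50 nM plus b-H3(5-23)K14Ac 50 nM, PBS pH 7.4/0.01% Tween-20, 30 min RT; compound added (max 110 uM), 30 min RT; streptavidin donor/Ni-chelate acceptor beads 10 ug/mL final, 20 min dark; AlphaScreen read.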
L3MBTL1 inh = blocks human L3MBTL1; Q9Y468; AlphaScreen L3MBTL1–H3K9me1 peptide binding; Potency, µM (doses to about 57.1 µM), without a hit: at the highest dose activity, negative = inhibition, actives largely listed as inhibitors; hit rate 0.66% among 230,000; also: % is scaled to controls: 0 for no effect and ±100 for the full control effect; nearly all actives have a fitted effect of over 60% in size
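L3MBTL1 50 nM + b-AHA-H3(1-15)K9me1 75 nM, 30 min RT; compound added, 30 min RT; streptavidin donor/Ni-chelate acceptor beads 10 ug/mL each final, 30 min RT dark; AlphaScreen read.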
* marks the source's active call; other numbers are inactive results; ? = inconclusive; . = no result shown; [ ] = remark or other dose. Calls follow the shape of the dose curve; as a rule, active = well fitted inhibition curve with a large enough effect; inconclusive = small, poorly fitted or top-dose-only effect; inactive = no such curve, though single readings can be large or run the other way. Potency is read from the fitted curve at half-maximal effect.

SMILES | HP1b binding inh | JMJD2A Tudor inh | G9a inh | BAZ2B block | L3MBTL1 inh
CN(C)c1ccc(CN(Cc2ccco2)C(=O)COc2ccc(F)cc2)cc1 | ? | 45µM* | 16µM* | 28µM* | .
Cc1cc2c3c(c1)C1(SCC(=O)N1c1ccc(F)cc1)C(=O)N3C(C)(C)CC2C (centres undefined) | 5% | ? | 1%[59 µM] | -34% | .
O=C1C2CCCN2C(c2ccc(F)cc2)N1c1nccs1 (centres undefined) | 19% | 20µM* | -31%[12.7 µM] | ? | 1%
CC(C)N1CCc2[nH]c(=S)[nH]c(=O)c2C1 | 1% | ? | 40µM* | 16% | 44%
COCCn1c(=O)c(-c2ccc(OC)cc2)nc2cnc(Nc3ccccc3)nc21 | . | . | -1%[12.7 µM] | . | .
C=CCn1c(SCC(=O)c2ccc(Br)cc2)nnc1C(CC(C)C)NC(=O)c1cccs1 (centres undefined) | 28% | -28% | 50µM* | -10% | .
C=C(C)C(=O)N1CC2(CC(c3cccc(NC(=O)/C=C\C=C/C)c3)=NO2)C[C@H]1C(N)=O (some centres undefined) | -22% | 11µM* | ? | -17% | .
O=c1[nH]cc(-c2ccc(Br)cc2)n1Cc1ccccc1 | -38% | -28% | 11µM* | ? | .
CSc1ccc(CCNC(=O)c2c(C)nn(-c3ccc(F)cc3)c2-n2cccc2)cc1 | 60% | -8% | ? | -16% | .
CN(CCOc1ccccc1)CC(O)COCc1ccccc1F (centres undefined) | ? | ? | 10µM* | 71µM* | .
Nc1cc([N+](=O)[O-])ccc1Nc1ccc(O)cc1 | ? | 56µM* | 10µM* | 32µM* | .
Cc1ccc(Cl)cc1N1CCN(C(=O)C2CCCN(Cc3nc(-c4cccc(Cl)c4)oc3C)C2)CC1 (centres undefined) | 3% | ? | ? | ? | .
CN1CCN(CCCN2c3ccccc3Sc3ccc(S(=O)(=O)N(C)C)cc32)CC1 | 38% | -4% | 10µM* | ? | -1%
CCCn1c(SCC(=O)c2cc(C)n(-c3cc(C)on3)c2C)n[nH]c1=O | -12% | -28% | ? | -10% | -7%
O=C(CSc1ccc2nnc(-c3cccnc3)n2n1)NCc1ccco1 | 40% | -6% | 79µM* | -32% | .
Cc1n[nH]c(=O)c2c(NC(=O)CSc3nc4ccccc4c(=O)n3C(C)C)oc(C)c12 | 19%[57 µM] | -11% | 56µM* | -35% | .
Cc1nc(-n2nc(C)c(Cc3ccccc3Cl)c2C)sc1C(=O)N1CCCCC1C (centres undefined) | 44% | -5% | -20%[59 µM] | -4% | .
O=C(CSc1nnc(-c2cccc(F)c2)c(-c2cccc(F)c2)n1)NC1CCCCC1 | 34% | 2% | 3%[59 µM] | 0% | .
CCOc1ccc(N2C(=O)CC(N3CCN(C(=O)CN4CCCC4)CC3)C2=O)cc1 (centres undefined) | 34% | -11% | ? | -24% | 2%
Cc1noc(-c2ccc(N(C)Cc3ccccc3)c([N+](=O)[O-])c2)n1 | 14% | -16% | -6%[59 µM] | 3% | .
Cc1ccc(S(=O)(=O)c2[nH]c(-c3ccccc3)nc2SCC(N)=O)cc1 | 23% | -21% | -28%[59 µM] | -34% | .
Cc1nc(-c2cccc(C(F)(F)F)c2)sc1C(=O)O | 3% | -9% | 56µM* | ? | 3%
O=C1COc2ccc(-c3csc(=Nc4ccc(OC(F)F)cc4)n3CC3CCCO3)cc2N1 (centres undefined) | -15% | ? | 27%[0.501 µM] | ? | -21%
Cc1ccc2nc(SCC(=O)Nc3ccc(C)c([N+](=O)[O-])c3)[nH]c2c1 | 1% | -25% | 11µM* | ? | -14%
